Screening results from PubChem.
GALC G270D up = galactocerebrosidase G270D activity enhancement, cell-based. P54803. 145M-Twi-hGALC-G270D cells (Twitcher mouse brain line with human GALC G270D), HMU-beta-Gal fluorescence, 48 h. Potency, µM (doses to about 57.5 µM), hits mostly activators. hit rate 0.1% among 45,000; further: potency means the concentration at half of the fitted maximal effect; 0% is about no effect; nearly all actives have a fitted effect of over 65% in size
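Fluorescence readout: HMU-β-gal cleavage by mutant GALC (0.1 mM final, citrate/phosphate pH 5.2 with 1 mg/mL taurocholate), stopped with carbonate/bicarbonate plus Triton X-100. Cells: murine Twitcher 145M-Twi expressing human G270D GALC; qHTS for activators.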
HTT promoter inh = HTT promoter inhibition; HEK293 HTT promoter firefly luciferase reporter, 24 h; Potency, µM (series often up to 57.5 µM), for inactives: top-dose activity change, negative = inhibition, most hits filed as inhibitors; hit rate 0.93% among 48,000; further: potency means the concentration at half of the fitted maximal effect; nearly all actives have a fitted effect of over 50% in size
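HEK293 luciferase promoter-reporter cells (2,500/well) plated 24 h, then compounds added at up to 57.5 uM final for 24 h at 37 °C. Firefly luminescence by Dual-Glo, normalized to vehicle (0%) and zero RLU (-100%).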
HTT-AS act = activators of huntingtin-antisense promoter activity; HEK293 HTT-AS promoter firefly luciferase reporter, 24 h; response scale: percent change from vehicle, -100% = no light; Potency, µM (highest dose often 57.5 µM), without a hit: at the highest dose activity change, positive = activation, usual class: activators; hit rate 0.24% among 48,000; further: potency means the concentration at half of the fitted maximal effect; nearly all actives have a fitted effect of over 55% in size
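Luminescence was read after Dual-Glo reagent and a 10 min room-temperature incubation. Values were normalized to vehicle (0% activity) and zero RLU (-100% activity). Reporter HEK293 cells had been exposed to compounds (up to 57.5 uM final) for 24 h.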
NTMT1 inh = NTMT1 methyltransferase inhibition; AID 1645870; Q9BV86; hit rate 2.5% among 59,000; NTMT1 MTase-Glo SAH luminescence, purified enzyme; Potency, µM (series often up to 114 µM), inactives show at the highest dose activity change, negative = inhibition, actives largely listed as inhibitors;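 further: potency means the concentration at half of the fitted maximal effect; plate controls were DMSO vehicle for no effect and no enzyme for full effect; nearly all actives have a fitted effect of over 65% in size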
Target sequence (Q9BV86 whole entry, looked up): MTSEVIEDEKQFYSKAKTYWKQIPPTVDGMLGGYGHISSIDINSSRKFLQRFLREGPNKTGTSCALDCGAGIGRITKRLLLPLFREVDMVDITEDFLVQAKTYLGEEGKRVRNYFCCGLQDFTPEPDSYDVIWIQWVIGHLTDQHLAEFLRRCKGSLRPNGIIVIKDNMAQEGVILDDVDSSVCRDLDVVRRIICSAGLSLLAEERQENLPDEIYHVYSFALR
CLK4 inh = CLK4 kinase inhibition, SAR round 2 | shares compounds with NTMT1 inh | recombinant Clk4, Kinase-Glo ATP luminescence, 4.5 h | Potency, µM (highest dose often 76.9 µM), without a hit: top-dose activity, negative = inhibition, hits mostly inhibitors | hit rate 90% among 90 | AID 493204
Sfp PPTase inh = inhibitors of Bacillus subtilis Sfp PPTase, optimization followup | shares compounds with NTMT1 inh | purified Sfp PPTase enzyme activity, qHTS | Potency, µM (series often up to 114 µM), without a hit: top-dose activity change, negative = inhibition, actives largely listed as inhibitors | hit rate 78% among 230
HM489 growth = B. subtilis HM489 growth inhibition | B. subtilis HM489 (acpS-) growth, BacTiter-Glo, 5 h | Potency, µM (doses to about 114 µM), without a hit: top-dose activity change, negative = inhibition, hits mostly inhibitors | hit rate 50% among 220 | shares compounds with NTMT1 inh
Sfp PPTase gel = Sfp PPTase inhibition, gel-based detection | shares compounds with NTMT1 inh | purified Sfp PPTase, gel-based product detection | Potency, µM (titrated, usually from 250 µM), for the others: top-dose activity change, negative = inhibition, usual class: inhibitors | hit rate 54% among 220 | AID 540355
Sfp SAR2 = Sfp phosphopantetheinyl transferase inhibition, SAR round 2; Potency, µM (doses to about 57.1 µM), for inactives: at the highest dose activity change, negative = inhibition, usual class: inhibitors; hit rate 87% among 230; AID 602370; purified Sfp enzyme, PPTase activity, qHTS; shares compounds with NTMT1 inh
HSD17B4 inh = inhibits human HSD17B4, off-target for HPGD inhibitors. shares compounds with NTMT1 inh. purified HSD17B4, estradiol/NAD+, NADH fluorescence. Potency, µM (doses to about 57.1 µM), for the others: at the top dose activity change, negative = inhibition, most hits filed as inhibitors. hit rate 10% among 230. AID 743187
ALDH1A1 inh = ALDH1A1 (human) inhibition, HPGD counter-screen; recombinant ALDH1A1, NADH fluorescence, propionaldehyde/NAD+; shares compounds with NTMT1 inh; Potency, µM (top dose mostly 57.1 µM), without a hit: at the highest dose activity change, negative = inhibition, hits mostly inhibitors; AID 743195; hit rate 93% among 230
NNMT counter = blocks human NNMT methyltransferase. shares compounds with NTMT1 inh. NNMT MTase-Glo luminescence, SAH detection. Potency, µM (doses to about 57.1 µM), for inactives: at the top dose activity, negative = inhibition, most hits filed as inhibitors. hit rate 10% among 120. AID 1645878
Target sequence (P40261 whole entry, looked up): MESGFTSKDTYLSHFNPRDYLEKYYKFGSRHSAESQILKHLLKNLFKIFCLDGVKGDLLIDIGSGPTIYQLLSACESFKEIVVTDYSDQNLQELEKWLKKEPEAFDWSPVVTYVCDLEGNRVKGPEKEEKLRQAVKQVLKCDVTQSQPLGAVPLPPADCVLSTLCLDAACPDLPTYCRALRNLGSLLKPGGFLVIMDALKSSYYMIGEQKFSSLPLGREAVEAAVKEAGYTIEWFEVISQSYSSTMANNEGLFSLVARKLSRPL
* hit, by the source's call; ! = repeats disagree; [ ] = dose if it differs, or a comment. In the library only some 2.7% were active in any assay of this set; here they are far more common. The call rests on the fitted dose curve; in most records, active means well fitted curve in the direction sought with a large enough effect; inconclusive means small, poorly fitted or top-dose-only effect, or another doubt; inactive means no such curve, though single readings can be large; an effect the other way counts as inactive or inconclusive.

What do the screens show for `Cc1ccc(C2C=C(c3ccccc3)Nc3nc(NS(=O)(=O)c4ccccc4)nn32)cc1` (stereo unspecified)?
GALC G270D up: inactive; HTT promoter inh: -6%; HTT-AS act: -10%; NTMT1 inh: 10%

Results for C=CC(=O)Nc1cc(N2CCN(CC)CC2)ccc1Nc1cc(N(C)C(=O)Nc2c(Cl)c(OC)cc(OC)c2Cl)ncn1 ?
NTMT1 inh: -3%

Results for Cc1ccc(-c2ccc(=O)n(CC(=O)N(C)C3CCCCCC3)n2)cc1 ?
NTMT1 inh: -8%[57.5 µM]

How did Cc1ccsc1CN(C)c1ncnc2ccc(-c3ccc([C@@H](C)O)o3)cc12 do in these assays?
NTMT1 inh: 8.9µM*!; CLK4 inh: 0.16µM*

How did Cc1ccc(S(=O)(=O)Nc2ccc(OC(F)(F)F)cc2C(=O)Nc2nc(-c3ccccc3)cs2)cc1 do in these assays?
NTMT1 inh: -3%

Results for Cc1cnc(Nc2ccc(F)cc2Cl)nc1-c1c[nH]c(C(=O)NC(CO)c2cccc(Cl)c2)c1 (stereo unspecified) ?
NTMT1 inh: -6%[57.5 µM]; NNMT counter: -17%

How did COc1c(/C=C/C(C)(C)O)ccc2c1C(=O)OCc1cc(C)cc(O)c1O2 do in these assays?
NTMT1 inh: -2%[29.8 µM]

Results for CCN(CC)c1cc2c(cc1S(=O)(=O)Nc1ccc(C)c(C)c1)CCC(=O)N2 ?
NTMT1 inh: 10%

What do the screens show for `c1nc(N2CCNCC2)c2cc(-c3ccc4c(c3)OCO4)ccc2n1`?
NTMT1 inh: inconclusive; CLK4 inh: 0.58µM*

Results for COc1cccc(NC(=S)N2CCN(c3ncc(C(F)(F)F)cc3Cl)CC2)n1 ?
NTMT1 inh: inconclusive; Sfp PPTase inh: inconclusive; HM489 growth: 12%; Sfp PPTase gel: 5%; Sfp SAR2: 4.6µM*; HSD17B4 inh: -13%; ALDH1A1 inh: 1.1µM*

Results for Cc1cc(C)nc(NC(=S)N2CCN(c3noc4ccccc34)CC2)c1 ?
NTMT1 inh: inconclusive; Sfp PPTase inh: 3.3µM*; HM489 growth: inconclusive; Sfp PPTase gel: -67%; Sfp SAR2: 2.9µM*; HSD17B4 inh: -18%; ALDH1A1 inh: 17µM*

How did CC(O)c1ccc(-c2ccc3ncnc(NCCc4cnc[nH]4)c3c2)o1 (stereo unspecified) do in these assays?
NTMT1 inh: inconclusive; CLK4 inh: 1.5µM*

What do the screens show for `CNC(=O)c1ccccc1Nc1cc(Nc2ccc(N3CCOCC3)cc2OC)ncc1C(F)(F)F`?
NTMT1 inh: -1%[57.5 µM]; NNMT counter: inconclusive

Results for N#CN1CCC[C@@H](n2nc(-c3ccc(Oc4ccc(F)cc4F)cc3)c(C(N)=O)c2N)C1 ?
NTMT1 inh: 8%[57.5 µM]

What do the screens show for `Cc1cc(C)nc(NC(=S)N2CCN(c3ccc(N4CCCC4)nn3)CC2)c1`?
NTMT1 inh: inconclusive; Sfp PPTase inh: inconclusive; HM489 growth: inconclusive; Sfp PPTase gel: 13µM*; Sfp SAR2: 5.8µM*; HSD17B4 inh: 27µM*; ALDH1A1 inh: 19µM*

Results for COc1ccc(C2Nc3ccccc3C(=O)N2Cc2ccccc2)cc1COc1c(C)cc(NC(C)=O)cc1C (stereo unspecified) ?
NTMT1 inh: 3%

What do the screens show for `Cc1ccc(NC(=O)N2CCN(c3nc(N)nc4sc(-c5cccnc5)nc34)CC2)cc1`?
NTMT1 inh: -2%[57.5 µM]; NNMT counter: 15%

How did COC(=O)c1ccc(O)c2ncc(N3CC[C@@H](N)C3)cc12 do in these assays?
NTMT1 inh: -10%

Results for COc1ccc2cc3c(NC(=O)c4ccco4)nn(C)c3nc2c1 ?
NTMT1 inh: -11%[57.5 µM]; NNMT counter: -12%

What do the screens show for `C[N+]1(CC2COC(c3ccccc3)(c3ccccc3)O2)CCCCC1` (stereo unspecified)?
GALC G270D up: inactive; HTT promoter inh: -3%[25.2 µM]; HTT-AS act: -10%[25.1 µM]; NTMT1 inh: inconclusive; NNMT counter: -18%[28.6 µM]

Results for CCOC(=O)NNc1nncc2ccccc12 ?
GALC G270D up: inactive; HTT promoter inh: 13%; HTT-AS act: 7%; NTMT1 inh: -1%[57.5 µM]

What do the screens show for `CN(C)C/C=C/C(=O)Nc1cc2c(Nc3ccc(F)c(Cl)c3)ncnc2cc1OC1CCOC1` (stereo unspecified)?
NTMT1 inh: 6.3µM*; NNMT counter: inconclusive

What do the screens show for `c1nc(NCc2ccc3c(c2)OCO3)c2cc(-c3ccoc3)ccc2n1`?
NTMT1 inh: 1%

How did CC(C)c1cc2c(c(O)c1O)[C@@]13CCCC(C)(C)[C@@H]1[C@H](OC3=O)C2=O do in these assays?
NTMT1 inh: -10%[29.8 µM]; NNMT counter: inconclusive

What do the screens show for `Cc1cc(NS(=O)(=O)Cc2ccc(NC(=O)Cc3ccc(Cl)c(Cl)c3)cc2)no1`?
NTMT1 inh: -1%
